Experimental data taken from PubChem BioAssay AID372 (MTDP, 2006).
Among all 100,000 compounds or so, about 770 (0.77%) were called active. For the sample, actives were picked, then their nearest neighbours and some compounds at random. Values without a mark were called inactive. Rule as the data show it: active = inhibition above about 50%; inactive = the rest.

molecular target: Gag-Pol polyprotein (Human immunodeficiency virus type 1 group M subtype B (isolate HXB2)) (UniProt P04585); assay: RNase H inhibition, HIV 1 Gag Pol polyprotein, FRET biochemical assay, screening (AID 372); details: HIV-1 RT RNase H, FRET RNA/DNA substrate fluorescence; at 10 µM; stronger effect = higher value

Question: Which inhibition does the source give for `COC(=O)C1=C(C(=O)OC)SC(=C2C(=S)C(C)(C)Nc3ccc(C)cc32)S1` here?
Answer: 28%

Question: With `O=C1c2cccc3ccc(Cl)c(c23)C(=O)N1Oc1ccc([N+](=O)[O-])cc1[N+](=O)[O-]` as the compound, how does the inhibition read?
Answer: 3%

Question: Which inhibition does the source give for `COc1ccc(/C=C2/SC(=O)N(CNc3ccccc3)C2=O)cc1` here?
Answer: 9%

Question: Which inhibition does the source give for `Cc1ccc(-c2nc3ccccc3[nH]2)cc1NC(=O)/C=C\c1ccccc1` here?
Answer: 15%

Question: Which inhibition does the source give for `Cc1ccc(C(=O)/C=C/c2ccc(OCc3ccccc3)cc2)cc1` here?
Answer: 4%

Question: How did the inhibition turn out when `O=C1NC(=S)NC(=O)C1=Cc1ccc(OCc2ccccc2Cl)cc1` was run?
Answer: 35%

Question: How did the inhibition turn out when `O=C1N=c2ccccc2=C1c1sc(=S)n(-c2ccc(F)cc2)c1O` was run?
Answer: 12%

Question: Which inhibition does the source give for `CCc1ccc(C2=NN(c3ccccc3)C(c3cn(-c4ccccc4)nc3-c3cccnc3)C2)cc1` (stereo not given) here?
Answer: 20%

Question: For `COc1ccccc1NC(=O)Nc1cccc2ccccc12`, which inhibition is on record?
Answer: 15%

Question: `O=C1C=C/C(=N\S(=O)(=O)c2ccc(Cl)cc2)C=C1Cl` was tested. Which inhibition did it give?
Answer: 37%

Question: For `COc1ccc(OC)c(N2C(=O)C(Cl)=C(N3CCCCC3)C2=O)c1`, which inhibition is on record?
Answer: 14%

Question: With `CCC(C)c1ccc(NC(=O)Cc2ccccc2OC)cc1` (stereo not given) as the compound, how does the inhibition read?
Answer: 52% (active)

Question: For `O=C(/C=C/c1cccs1)c1ccc(C(=O)/C=C/c2cccs2)cc1`, which inhibition is on record?
Answer: 13%

Question: Which inhibition does the source give for `O=C(Nc1ccc(F)cc1)Nc1nnc(-c2ccccc2SCc2ccccc2)s1` here?
Answer: 25%

Question: `COc1ccc(OC)c(/C=C2/SC(=O)N(CNc3ccc(Br)cc3C)C2=O)c1` was tested. Which inhibition did it give?
Answer: 5%

Question: For `CCOc1ccc(/C=C(/C#N)c2ccc(Cl)cc2)cc1Cl`, which inhibition is on record?
Answer: 54% (active)

Question: `Cc1ccn2c(-c3csc(Nc4ccc(O)cc4)n3)c(C)nc2c1` was tested. Which inhibition did it give?
Answer: 8%

Question: `COc1ccccc1/C=C1/C(=O)N(c2ccc(Cl)c(Cl)c2)N=C1C` was tested. Which inhibition did it give?
Answer: 3%

Question: `Cc1ccc(N=Cc2c(O)n(Cc3ccccc3)c(=O)[nH]c2=O)cc1` was tested. Which inhibition did it give?
Answer: 46%

Question: For `N#C/C(=C\c1ccccc1[N+](=O)[O-])C(N)=O`, which inhibition is on record?
Answer: 0%

Question: How did the inhibition turn out when `Cc1ccc(N2C(=O)CC(Sc3ccccc3C(=O)O)C2=O)c([N+](=O)[O-])c1` (stereo not given) was run?
Answer: 0%

Question: For `O=C(c1ccccc1)c1ccc(NC(=O)c2sc3ccccc3c2Cl)cc1`, which inhibition is on record?
Answer: 18%

Question: With `O=C(N/N=C/c1ccc(Cl)c([N+](=O)[O-])c1)c1ccc(O)cc1` as the compound, how does the inhibition read?
Answer: 22%

Question: `O=C(c1ccccc1)N1N=C(c2ccccc2)CC1(O)C(F)(F)F` (stereo not given) was tested. Which inhibition did it give?
Answer: 9%

Question: With `COc1cc(/C=C2\SC(=S)N(NC(=O)c3ccccc3Br)C2=O)ccc1O` as the compound, how does the inhibition read?
Answer: 18%

Question: For `C/C(=N\Nc1cc(-c2ccccc2)nc(-c2ccccc2)n1)c1ccc([N+](=O)[O-])cc1`, which inhibition is on record?
Answer: 3%

Question: With `CCC(Oc1ccccc1)C(=O)Nc1cc(Cl)ccc1OC` (stereo not given) as the compound, how does the inhibition read?
Answer: 56% (active)

Question: Which inhibition does the source give for `O=C1C(=Cc2ccc(Oc3ccc(C(F)(F)F)cc3[N+](=O)[O-])c(Cl)c2)C(=O)c2ccccc21` here?
Answer: 16%

Question: For `O=S(=O)(N=Nc1c(O)[nH]c2ccc(Br)cc12)c1cccc2ccccc12`, which inhibition is on record?
Answer: 9%

Question: With `CC(C)(C)c1cc(/C=N/NC(=O)c2ccccc2O)cc(C(C)(C)C)c1O` as the compound, how does the inhibition read?
Answer: 25%

Question: Which inhibition does the source give for `COc1ccc(NC(=O)c2sc3cc(C)ccc3c2Cl)c(OC)c1` here?
Answer: 3%

Question: `O=C(Nc1ccc(NC(=O)c2cc([N+](=O)[O-])cc([N+](=O)[O-])c2)cc1)c1cccc(Br)c1` was tested. Which inhibition did it give?
Answer: 12%

Question: How did the inhibition turn out when `CCOc1ccc(C(=O)Nc2cccc(NC(=O)c3ccccc3Cl)c2)cc1` was run?
Answer: 8%

Question: For `CC(C)=NNC(=O)/C(=C/C=C/c1ccccc1)NC(=O)c1ccccc1`, which inhibition is on record?
Answer: 7%

Question: For `CC(C)(C)c1ccc(S(=O)(=O)N=C2C=CC(=O)C=C2)cc1`, which inhibition is on record?
Answer: 20%

Question: `Cc1ccc(C)c(OCCOc2ccc(Cl)cc2/C=C2\SC(=S)NC2=O)c1` was tested. Which inhibition did it give?
Answer: 63% (active)

Question: For `COc1ccc(-c2csc(NC3OC(=O)c4c3ccc(OC)c4OC)n2)cc1` (stereo not given), which inhibition is on record?
Answer: 20%

Question: `N#C/C(=C\c1ccc(Sc2ccccc2)o1)c1ccccc1` was tested. Which inhibition did it give?
Answer: 52% (active)

Question: `CCOc1cc(C(=S)N2CCCCC2)ccc1O` was tested. Which inhibition did it give?
Answer: 8%

Question: For `Cc1sc(NC(=O)c2ccc(Br)o2)c(C#N)c1C`, which inhibition is on record?
Answer: 4%

Question: How did the inhibition turn out when `Cc1ccc(N2C(=O)NC(=O)/C(=C/c3ccc(-c4ccc(Cl)cc4Cl)o3)C2=O)cc1` was run?
Answer: 36%

Question: For `O=C(O)c1ccc(N/N=C/c2ccccc2C(F)(F)F)cc1`, which inhibition is on record?
Answer: 6%

Question: How did the inhibition turn out when `O=C(COc1ccc(Cl)cc1Cl)Nc1ccc(NC(=O)COc2ccc(Cl)cc2Cl)cc1` was run?
Answer: 52% (active)

Question: Which inhibition does the source give for `Cc1cc(C)nc(SCC(=O)c2ccc(O)c(O)c2)n1` here?
Answer: 74% (active)

Question: `O=C(NC(=S)Nc1ccc(O)c(-c2nc3ccccc3s2)c1)c1cccs1` was tested. Which inhibition did it give?
Answer: 19%

Question: How did the inhibition turn out when `Cc1cccc(-n2c(CCN3C(=O)c4ccccc4C3=O)nc3ccccc3c2=O)n1` was run?
Answer: 14%

Question: Which inhibition does the source give for `CCc1ccc(OCCCCCCN2CCOCC2)cc1` here?
Answer: 8%

Question: `O=C(Nc1nnc(Cc2ccc(Cl)cc2)s1)Nc1ccc(Cl)cc1Cl` was tested. Which inhibition did it give?
Answer: 37%

Question: How did the inhibition turn out when `O=C(/C=C/c1ccccc1)Nc1ccc(-c2nc3cc(NC(=O)/C=C/c4ccccc4)ccc3[nH]2)cc1` was run?
Answer: 72% (active)

Question: `O=C1/C(=C\c2ccc(O)c(O)c2)SC(=S)N1c1ccc(F)cc1` was tested. Which inhibition did it give?
Answer: 74% (active)

Question: For `COC(=O)c1sccc1NS(=O)(=O)c1ccc(Cl)cc1`, which inhibition is on record?
Answer: 70% (active)

Question: `COc1cccc(/C=C2/SC(=O)N(CNc3ccc(I)cc3)C2=O)c1` was tested. Which inhibition did it give?
Answer: 51% (active)

Question: For `O=C(CSc1nc2ccccc2s1)Nc1ccc(Cl)cc1`, which inhibition is on record?
Answer: 37%

Question: How did the inhibition turn out when `COc1ccc(-n2nc3cc(C)c(NC(=O)c4ccc([N+](=O)[O-])cc4)cc3n2)cc1` was run?
Answer: 10%

Question: `CCOc1cc(/C=C2\C(=O)NC(=O)N(c3ccc(Br)cc3)C2=O)ccc1OCC(=O)O` was tested. Which inhibition did it give?
Answer: 8%

Question: How did the inhibition turn out when `Cc1ccc(C(=O)NC(=S)Nc2cc(Cl)cc(Cl)c2)cc1` was run?
Answer: 14%

Question: Which inhibition does the source give for `O=C(Nc1ccc(F)cc1)Nc1nnc(CSCc2ccc(Cl)cc2)s1` here?
Answer: 26%

Question: How did the inhibition turn out when `COc1ccc(C(=O)Nc2cccc(/C=C/C(=O)c3ccccc3)c2)cc1OC` was run?
Answer: 3%

Question: With `O=C(Nc1ccc(F)cc1)c1sc2cc(Cl)ccc2c1Cl` as the compound, how does the inhibition read?
Answer: 6%

Question: How did the inhibition turn out when `CCN(CC)C(=O)C(=O)N/N=C/c1ccco1` was run?
Answer: 5%

Question: For `O=C(NC(=S)Nc1ccc2oc(-c3ccc(Cl)cc3Cl)nc2c1)c1ccc(F)cc1`, which inhibition is on record?
Answer: 17%

Question: `COc1ccc(C(NC(=O)c2ccco2)c2ccc(OC)c(OC)c2)cc1` (stereo not given) was tested. Which inhibition did it give?
Answer: 23%

Question: With `CC(=C\c1ccccc1)/C=C1/SC(=Nc2ccc(F)cc2)NC1=O` as the compound, how does the inhibition read?
Answer: 13%

Question: How did the inhibition turn out when `CCOC(=O)c1ccc(N2NC(=O)/C(=C/c3ccccc3O)C2=O)cc1` was run?
Answer: 14%

Question: Which inhibition does the source give for `COc1ccc(-n2nc3ccc(NC(=O)c4ccc(OC)c([N+](=O)[O-])c4)cc3n2)cc1` here?
Answer: 3%

Question: With `Cc1cc(C)c(NC(=O)C(C)Sc2nnc(-c3cccc(F)c3)n2-c2ccccc2)c(C)c1` (stereo not given) as the compound, how does the inhibition read?
Answer: 54% (active)

Question: How did the inhibition turn out when `CC(=O)Nc1ccc(N=Cc2cccc(C)c2)cc1` was run?
Answer: 4%

Question: With `COc1ccc2c(c1)-c1c(ssc1=S)C(C)(C)N2C(=O)/C=C/c1ccc(OC)c(OC)c1` as the compound, how does the inhibition read?
Answer: 27%

Question: Which inhibition does the source give for `C=CCOc1ccc(/C=C2\SC(N3CCN(c4ccccc4)CC3)=NC2=O)cc1` here?
Answer: 13%

Question: For `CC(Nc1cc(Cl)ccc1[N+](=O)[O-])c1ccc(Br)cc1` (stereo not given), which inhibition is on record?
Answer: 54% (active)

Question: Which inhibition does the source give for `COc1ccc(C2CC(c3ccc(Cl)cc3)=NN2c2nc(-c3cccc(N4C(=O)c5ccccc5C4=O)c3)cs2)cc1OC` (stereo not given) here?
Answer: 53% (active)

Question: With `Cc1cc(/C=C2\NC(=O)NC2=O)c(C)n1-c1cccc([N+](=O)[O-])c1` as the compound, how does the inhibition read?
Answer: 29%

Question: How did the inhibition turn out when `Cc1ccc(C(=O)NC(=S)Nc2ccc(-c3nc4cc(C)c(C)cc4o3)cc2)cc1` was run?
Answer: 10%

Question: How did the inhibition turn out when `CCOc1ccc(N2C(=O)/C(=C/c3cc(Br)c(O)c(OC)c3)C(=O)NC2=S)cc1` was run?
Answer: 11%

Question: How did the inhibition turn out when `COc1cccc(-c2nc(-c3cccc([N+](=O)[O-])c3)no2)c1` was run?
Answer: 5%

Question: With `COc1ccc2oc(C)c(C(O)c3ccccc3)c2c1` (stereo not given) as the compound, how does the inhibition read?
Answer: 0%

Question: `COc1ccc(OC)c(C2NC(=S)NC(C)=C2C(=O)OCCc2ccccc2)c1` (stereo not given) was tested. Which inhibition did it give?
Answer: 21%

Question: For `O=C(/C(=C\c1ccc([N+](=O)[O-])cc1)n1cncn1)c1ccc(Cl)cc1Cl`, which inhibition is on record?
Answer: 16%

Question: With `O=C1C(=O)N(c2nccs2)C(c2ccccc2F)/C1=C(/O)c1ccc(Cl)cc1` (stereo not given) as the compound, how does the inhibition read?
Answer: 21%

Question: `COc1ccc(N2C(=O)NC(=O)/C(=C/c3ccc(I)o3)C2=O)cc1` was tested. Which inhibition did it give?
Answer: 11%

Question: `O=C1c2ccccc2C(=O)c2cc(NC(=O)c3coc4ccccc34)ccc21` was tested. Which inhibition did it give?
Answer: 63% (active)

Question: With `O=C1NC(=S)S/C1=C\c1ccc(-c2ccc(Cl)c(C(=O)O)c2)o1` as the compound, how does the inhibition read?
Answer: 18%

Question: `O=C(O/N=C(/c1ccccc1)c1ccncc1)c1ccc(Cl)cc1Cl` was tested. Which inhibition did it give?
Answer: 18%

Question: How did the inhibition turn out when `N/C(=C\C(=O)c1ccccc1O)C(F)(F)F` was run?
Answer: 8%

Question: `COCCOC(=O)C1=C(C)NC(=S)NC1c1cc(OC)ccc1OC` (stereo not given) was tested. Which inhibition did it give?
Answer: 15%

Question: For `CCOC(=O)C1=c2s/c(=C\c3ccc(O)cc3)c(=O)n2C(N)=C(C#N)C1c1ccc(O)cc1` (stereo not given), which inhibition is on record?
Answer: 67% (active)

Question: For `Cc1ccccc1-c1nc2c3c4c(sc3ncn2n1)CCCCC4`, which inhibition is on record?
Answer: 8%

Question: How did the inhibition turn out when `CCOc1ccc(N(CC(N)=O)S(=O)(=O)c2ccc(SC)cc2)cc1` was run?
Answer: 0%

Question: Which inhibition does the source give for `O=c1c2ccccc2c(-c2ccccc2)nn1Cc1cccc(Br)c1` here?
Answer: 15%

Question: How did the inhibition turn out when `CCOC(=O)C1=C(C)N=c2s/c(=C\c3ccc(-c4ccc(Cl)cc4)o3)c(=O)n2C1c1cc(OC)ccc1OC` (stereo not given) was run?
Answer: 7%

Question: With `O=c1[nH]c(=O)n(-c2ccccc2Cl)c(O)c1C=C1C=CC=N1` as the compound, how does the inhibition read?
Answer: 0%

Question: `O=C(NNC(=O)c1sc2ccccc2c1Cl)Nc1ccc(Cl)cc1` was tested. Which inhibition did it give?
Answer: 14%

Question: How did the inhibition turn out when `O=C(Nc1ncc(Cc2cccc([N+](=O)[O-])c2)s1)c1cccc([N+](=O)[O-])c1` was run?
Answer: 11%

Question: `Cc1cc(C)cc(NCc2ccc3c(c2)OCO3)c1` was tested. Which inhibition did it give?
Answer: 9%

Question: For `COc1ccc(/C=N/NC(=S)Nc2cccc(C)c2)c2ccccc12`, which inhibition is on record?
Answer: 5%
